Screen size: about 5,500 compounds; about 2,000 (36%) were called active. Inconclusive results (about 18%) are left out. Rule as the data show it: active = normalized growth mostly below about 0.91 (no sharp cut-off); inconclusive = no clear call, values can overlap the other calls; inactive = mostly above about 0.92. This is one part of the list.
Experiment: chemical genetic growth profiling, strain panel (AID 1159580);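 also: tested at 20 µM; growth read once vehicle control cultures reached saturation at 30 °C; 1 = growth at the plate median or of vehicle wells; lower values mean less growth of the strain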
Settings: growth OD

Measured: normalized growth

COc1cc(OC)cc(OC)c1
inactive: S. cerevisiae deletion strains, locus YAL013W, strain DEP1, hits give low values 1.01 | S. cerevisiae deletion strains, locus YBR021W, strain FUR4, hits give low values 1.02 | S. cerevisiae deletion strains, locus YBR229C, strain ROT2, hits give low values 1.01 | S. cerevisiae deletion strains, locus YDL035C, strain GPR1, hits give low values 1.02 | S. cerevisiae deletion strains, locus YDL074C, strain BRE1, hits give low values 1.01 | S. cerevisiae deletion strains, locus YDL101C, strain DUN1, hits give low values 1 | S. cerevisiae deletion strains, locus YDL134C, strain PPH21, hits give low values 1 | S. cerevisiae deletion strains, locus YDL185W, strain tfp1, hits give low values 0.982 | S. cerevisiae deletion strains, locus YDR150W, strain NUM1, hits give low values 1.01 | S. cerevisiae deletion strains, locus YDR162C, strain NBP2, hits give low values 1.02 | S. cerevisiae deletion strains, locus YEL061C, strain CIN8, hits give low values 1 | S. cerevisiae deletion strains, locus YER155C, strain BEM2, hits give low values 1.01 | S. cerevisiae deletion strains, locus YER167W, strain BCK2, hits give low values 1.01 | S. cerevisiae deletion strains, locus YGL248W, strain PDE1, hits give low values 1.01 | S. cerevisiae deletion strains, locus YGR078C, strain PAC10, hits give low values 1.01 | S. cerevisiae deletion strains, locus YGR229C, strain SMI1, hits give low values 1 | S. cerevisiae deletion strains, locus YHR030C, strain SLT2, hits give low values 1.01 | S. cerevisiae deletion strains, locus YHR129C, strain ARP1, hits give low values 1.01 | S. cerevisiae deletion strains, locus YIL066C, strain RNR3, hits give low values 1.01 | S. cerevisiae deletion strains, locus YIL073C, strain SPO22, hits give low values 1 | S. cerevisiae deletion strains, locus YJL095W, strain BCK1, hits give low values 1.01 | S. cerevisiae deletion strains, locus YJL134W, strain LCB3, hits give low values 1 | S. cerevisiae deletion strains, locus YJL187C, strain SWE1 (second series), hits give low values 1.02 | S. cerevisiae deletion strains, locus YJR043C, strain POL32, hits give low values 0.994 | S. cerevisiae deletion strains, locus YJR075W, strain HOC1, hits give low values 1 | S. cerevisiae deletion strains, locus YKL009W, strain mrt4, hits give low values 0.898 | S. cerevisiae deletion strains, locus YKL068W, hits give low values 1 | S. cerevisiae deletion strains, locus YKL190W, strain CNB1, hits give low values 1.01 | S. cerevisiae deletion strains, locus YLR039C, strain RIC1, hits give low values 1.01 | S. cerevisiae deletion strains, locus YLR058C, strain SHM2, hits give low values 1.01 | S. cerevisiae deletion strains, locus YLR262C, strain YPT6, hits give low values 1.04 | S. cerevisiae deletion strains, locus YLR330W, strain CHS5, hits give low values 1 | S. cerevisiae deletion strains, locus YLR342W, strain FKS1 (second series), hits give low values 0.983 | S. cerevisiae deletion strains, locus YML016C, strain PPZ1, hits give low values 1 | S. cerevisiae deletion strains, locus YMR263W, strain SAP30, hits give low values 1.02 | S. cerevisiae deletion strains, locus YMR307W, strain GAS1, hits give low values 0.961 | S. cerevisiae deletion strains, locus YNL067W, strain RPL9B, hits give low values 1.02 | S. cerevisiae deletion strains, locus YNL128W, strain TEP1, hits give low values 1.02 | S. cerevisiae deletion strains, locus YNL153C, strain GIM3, hits give low values 1.02 | S. cerevisiae deletion strains, locus YNL233W, strain BNI4, hits give low values 1.02 | S. cerevisiae deletion strains, locus YNL322C, strain KRE1, hits give low values 1.01 | S. cerevisiae deletion strains, locus YNR052C, strain pop2, hits give low values 1 | S. cerevisiae deletion strains, locus YOL006C, strain TOP1, hits give low values 0.948 | S. cerevisiae deletion strains, locus YOR061W, strain CKA2, hits give low values 1 | S. cerevisiae deletion strains, locus YOR069W, strain VPS5, hits give low values 1 | S. cerevisiae deletion strains, locus YOR144C, strain elg1, hits give low values 0.997 | S. cerevisiae deletion strains, locus YPL055C, strain LGE1, hits give low values 1.02 | S. cerevisiae deletion strains, locus YPL241C, strain CIN2, hits give low values 1.01 | S. cerevisiae deletion strains, locus YPR141C, strain kar3, hits give low values 1.01 | S. cerevisiae strains, strain wild type, hits give low values 1.01
active: S. cerevisiae deletion strains, locus YCL029C, strain bik1, hits give low values 0.743 | S. cerevisiae deletion strains, locus YDL192W, strain arf1, hits give low values 0.102 | S. cerevisiae deletion strains, locus YDR101C, strain arx1, hits give low values 0.529 | S. cerevisiae deletion strains, locus YDR318W, strain mcm21, hits give low values 0.0697 | S. cerevisiae deletion strains, locus YDR388W, hits give low values 0.0643 | S. cerevisiae deletion strains, locus YDR502C, strain sam2, hits give low values 0.159 | S. cerevisiae deletion strains, locus YER110C, hits give low values 0.305 | S. cerevisiae deletion strains, locus YGL078C, strain dbp3, hits give low values 0.299 | S. cerevisiae deletion strains, locus YGL086W, strain mad1, hits give low values 0.0586 | S. cerevisiae deletion strains, locus YGR135W, strain pre9, hits give low values 0.0735 | S. cerevisiae deletion strains, locus YGR252W, strain gcn5, hits give low values 0.24 | S. cerevisiae deletion strains, locus YHR079C, strain IRE1 (second series), hits give low values 0.598 | S. cerevisiae deletion strains, locus YHR094C, strain hxt1, hits give low values 0.147 | S. cerevisiae deletion strains, locus YHR200W, strain rpn10, hits give low values 0.124 | S. cerevisiae deletion strains, locus YIL125W, strain kgd1, hits give low values 0.263 | S. cerevisiae deletion strains, locus YIR030C, strain dcg1, hits give low values 0.317 | S. cerevisiae deletion strains, locus YJL168C, strain set2, hits give low values 0.206 | S. cerevisiae deletion strains, locus YKL085W, strain MDH1 (second series), hits give low values 0.211 | S. cerevisiae deletion strains, locus YKL085W, strain MDH1, hits give low values 0.211 | S. cerevisiae deletion strains, locus YKR001C, strain vps1, hits give low values 0.127 | S. cerevisiae deletion strains, locus YLR102C, strain apc9, hits give low values 0.106 | S. cerevisiae deletion strains, locus YLR268W, strain sec22, hits give low values 0.0897 | S. cerevisiae deletion strains, locus YLR371W, strain rom2, hits give low values 0.0926 | S. cerevisiae deletion strains, locus YLR418C, strain cdc73, hits give low values 0.104 | S. cerevisiae deletion strains, locus YML032C, strain rad52, hits give low values 0.853 | S. cerevisiae deletion strains, locus YML124C, strain tub3, hits give low values 0.181 | S. cerevisiae deletion strains, locus YMR078C, strain ctf18, hits give low values 0.231 | S. cerevisiae deletion strains, locus YMR223W, strain ubp8, hits give low values 0.0875 | S. cerevisiae deletion strains, locus YNL250W, strain rad50, hits give low values 0.725 | S. cerevisiae deletion strains, locus YNL271C, strain bni1, hits give low values 0.351 | S. cerevisiae deletion strains, locus YNL298W, strain CLA4, hits give low values 0.725 | S. cerevisiae deletion strains, locus YNL307C, strain MCK1, hits give low values 0.0671 | S. cerevisiae deletion strains, locus YOL147C, strain pex11, hits give low values 0.838 | S. cerevisiae deletion strains, locus YOR136W, strain idh2, hits give low values 0.104 | S. cerevisiae deletion strains, locus YOR184W, strain ser1, hits give low values 0.0729 | S. cerevisiae deletion strains, locus YOR316C, strain cot1, hits give low values 0.096 | S. cerevisiae deletion strains, locus YPR119W, strain clb2, hits give low values 0.169 | S. cerevisiae deletion strains, locus YPR163C, strain tif3, hits give low values 0.0751 | S. cerevisiae deletion strains, locus YPR167C, strain met16, hits give low values 0.0964 | S. cerevisiae deletion strains, strain wtn01, hits give low values 0.0632

— PubChem BioAssay AID1159580 (chemical genetic matrix, 2015)
